Experimental data reported in PubChem BioAssay (NCATS).
Inconclusive results are not listed. The source made the active and inactive calls. Unless noted, the call rests on the fitted dose curve; in most records, active means well fitted curve in the direction sought with a large enough effect; inconclusive means small, poorly fitted or top-dose-only effect, or another doubt; inactive means no such curve, though single readings can be large; an effect the other way counts as inactive or inconclusive.

Columns and labels:
[1] = P-glycoprotein substrates identified in KB-8-5-11 adenocarcinoma cell line, qHTS therapeutic library screen (AID 1346987); further: nearly all actives have a fitted effect of over 65% in size; further: potency means the concentration at half of the fitted maximal effect; on activity change, negative = cytotoxicity: on the % scale 0 is the no-effect control and ±100 the full control effect
Method in brief: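 Steps: plate 500 KB-8-5-11 cells/well in DMEM + 10% FCS (colchicine removed); pin compounds in dose-response; incubate 72 h, 37 degree C, 5% CO2; add CellTiter-Glo, 5 min; read luminescence.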

[2] = system: Zika virus NS2B-NS3 protease (linked construct); assay: Primary screen NINDS Rhodamine qHTS for Zika virus inhibitors (AID 1347160); further: on the % scale 0 is the no-effect control and ±100 the full control effect; nearly all actives have a fitted effect of over 55% in size
Method in brief: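 Purified linked NS2B-NS3 protease (NS2B hydrophilic domain joined to NS3 protease by flexible linker), 25 nM in 10 mM Tris-HCl pH 8.0, 0.01% Tween 20. Compounds titrated, 15 min preincubation at room temperature; 1.5 microM Rhodamine110 substrate, FITC fluorescence change over 15 min.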

[3] = system: Zika virus NS2B-NS3 protease (unlinked complex); assay: Primary screen GU Rhodamine qHTS for Zika virus inhibitors: Unlinked NS2B-NS3 protease assay (AID 1347159); further: on the % scale 0 is the no-effect control and ±100 the full control effect; nearly all actives have a fitted effect of over 60% in size
Method in brief: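 Noncovalent NS2B hydrophilic domain–NS3 protease domain complex (25 nM) preincubated 15 min at room temperature with compounds (up to 114 microM) in 10 mM Tris-HCl pH 8.0, 0.01% Tween 20; 1.5 microM Rhodamine110 substrate added, fluorescence change over 15 min fitted to Hill equation.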

[4] = molecular target: Calcium and integrin-binding protein 1 (Homo sapiens) (UniProt Q99828); assay: Primary qHTS for Identification of Calcium Integrin Binding Protein 1 (CIB1) Competitor (AID 1508620);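 further: GST tagged CIB1 binding a fluorescein labelled alphaIIb integrin peptide tracer; top concentration of the series differs between compounds; on the % scale 0 is the no-effect control and ±100 the full control effect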
Method in brief: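 CIB1-GST (1 uM final) and compound incubated 15 min at room temperature before adding FITC-alphaIIb peptide tracer (100 nM final). Competition for binding read by fluorescence polarization (ex 480, em 540) after another 15 min at room temperature.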

[5] = Primary redox qHTS assay for identification of artifact compounds. (AID 1845223);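 further: 0% = DMSO and 100% = reference compound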
Method in brief: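 Amplex Red (25 uM) and HRP (250 mU/mL) in HBSS, with compounds for 15 min, then 250 uM DTT for 30 min, room temperature, dark. Fluorescence 525/598 nm read; normalized to DMSO and 10 uM DA3003; Hill fit.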

CAOV3 = assay: Primary qHTS to identify gynecologic anti-cancer compounds using libraries of approved drugs and bioactive compounds (AID 1345084); details: Gynecologic cancer cell panel viability, ATPlite luminescence, 48 h; series mostly up to 57.5 µM; further: nearly all actives have a fitted effect of over 55% in size; further: potency means the concentration at half of the fitted maximal effect; on activity change, negative = cytotoxicity: on the % scale 0 is the no-effect control and ±100 the full control effect
Method in brief: (§1)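 Luminescence from the ATPlite ATP-monitoring reagent indicates viable cell number; lower signal means cytotoxicity. Cells received compound 16 h after seeding and were exposed for 48 h across five concentrations.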

HeLa = assay: as above; details: Gynecologic cancer cell panel viability, ATPlite luminescence, 48 h; series mostly up to 57.5 µM
Method in brief: as §1

JEG-3 = assay: as above; details: Gynecologic cancer cell panel viability, ATPlite luminescence, 48 h; series mostly up to 57.5 µM
Method in brief: as §1

SKOV3 = assay: as above; details: Gynecologic cancer cell panel viability, ATPlite luminescence, 48 h; series mostly up to 57.5 µM
Method in brief: as §1

[6] = molecular target: Catechol O-methyltransferase (Homo sapiens) (UniProt P21964); assay: Confirmatory Screen for Target Class Profiling of Small Molecule Inhibitors of Methyltransferases (AID 1745852); details: MTase-Glo luminescence, SAH detection, recombinant enzyme; measured here: COMT max response; stronger effect = lower value; on activity change, negative = inhibition: on the % scale 0 is the no-effect control and ±100 the full control effect
[7] = molecular target: Guanidinoacetate N-methyltransferase (Homo sapiens) (UniProt Q14353); assay: as above; details: activity change, negative = inhibition: at 57.3 µM (top of the series) unless noted
[8] = molecular target: Nicotinamide N-methyltransferase (Homo sapiens) (UniProt P40261); assay: as above; details: MTase-Glo luminescence, SAH detection, recombinant enzyme; measured here: NNMT max response; stronger effect = lower value
[9] = qHTS drug screen for cell cycle checkpoint inhibitors in PARPi-resistant BRCA-mutant ovarian cancer cell lines. (AID 1963452; calls by dose curve); details: PEO1/OlaR viability, CellTiter-Glo luminescence, 96 h, stronger effect = lower value
Method in brief: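 PEO1, PEO4 and PEO1/OlaR ovarian cancer cells, 600 per well, exposed 96 h at 37C to a dilution series. Viability read by CellTiter-Glo luminescence, normalized to DMSO and empty wells; activity summarized as Z-AUC.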

[10] = P-glycoprotein substrates identified in KB-3-1 adenocarcinoma cell line, qHTS therapeutic library screen (AID 1346986); further: nearly all actives have a fitted effect of over 60% in size
Method in brief: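 Cells seeded 500/well in DMEM/10% FCS; compounds pinned in dose-response; 72 h incubation; CellTiter-Glo added, 5 min, luminescence. KB-8-5-11 run ±tariquidar to test reversal of P-gp resistance.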

CRL-7250 = normal cell line; assay: qHTS assay to identify novel small-molecules to repurpose for Merkel cell carcinoma treatment (AID 1296009); details: MCC and control cell lines, CellTiter-Glo viability, 72 h; series mostly up to 92 µM; further: nearly all actives have a fitted effect of over 60% in size
Method in brief: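 72 hr, 37 degree celsius; NPC 8-pt / MIPE 11-pt dose response; compound pinned in DMSO; CellTiter-Glo, 10 min RT, luminescence; normalized to no-cell and DMSO controls.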

Calcium and integrin-binding protein 1 (Homo sapiens), sequence (Q99828 whole entry, looked up): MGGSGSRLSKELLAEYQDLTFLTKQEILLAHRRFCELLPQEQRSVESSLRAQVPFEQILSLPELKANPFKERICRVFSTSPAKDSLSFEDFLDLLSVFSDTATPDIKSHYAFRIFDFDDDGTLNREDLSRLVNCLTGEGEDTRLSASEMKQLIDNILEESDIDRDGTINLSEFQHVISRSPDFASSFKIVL
Catechol O-methyltransferase (Homo sapiens), sequence (P21964 whole entry, looked up): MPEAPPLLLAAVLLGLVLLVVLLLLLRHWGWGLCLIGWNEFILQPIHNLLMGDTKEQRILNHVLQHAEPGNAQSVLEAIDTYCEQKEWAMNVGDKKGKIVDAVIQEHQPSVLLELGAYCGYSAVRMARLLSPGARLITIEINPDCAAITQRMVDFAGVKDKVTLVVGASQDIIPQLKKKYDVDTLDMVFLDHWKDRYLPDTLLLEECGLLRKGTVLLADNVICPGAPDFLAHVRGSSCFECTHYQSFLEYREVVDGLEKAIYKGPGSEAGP
Nicotinamide N-methyltransferase (Homo sapiens), sequence (P40261 whole entry, looked up): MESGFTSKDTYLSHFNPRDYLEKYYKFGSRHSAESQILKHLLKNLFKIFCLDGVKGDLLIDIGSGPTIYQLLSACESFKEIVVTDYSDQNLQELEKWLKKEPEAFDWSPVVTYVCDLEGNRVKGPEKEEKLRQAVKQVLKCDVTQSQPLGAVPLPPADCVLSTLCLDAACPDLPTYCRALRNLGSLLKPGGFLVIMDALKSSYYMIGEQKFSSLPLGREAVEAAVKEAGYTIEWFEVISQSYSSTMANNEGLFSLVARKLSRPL

COc1cc2c(c(OC)c1OC)-c1ccc(SC)c(=O)cc1[C@@H](NC(C)=O)CC2
inactive: Potency [2]
active: Potency [1] 231 nM

Nc1ncnc2c1ncn2[C@@H]1O[C@@H]2COP(O)(=S)O[C@H]2[C@H]1O (stereo partly specified)
inactive: activity change, negative = cytotoxicity [1] 2.93% [at 9.29 µM] | activity change, negative = inhibition [3] 2.11% [at 19.1 µM] | activity change, negative = inhibition [2] 16.2% [at 10.7 µM] | Potency [4] | redox activity (% of DA3003) [5] -10% [at 11.5 µM] | activity change, negative = cytotoxicity (CAOV3) 2.86% [at 11.6 µM] | activity change, negative = cytotoxicity (HeLa) 5.24% [at 11.6 µM] | activity change, negative = cytotoxicity (JEG-3) 6.35% [at 11.6 µM] | activity change, negative = cytotoxicity (SKOV3) 33.4% [at 11.6 µM]

CCCCN1[C@@H]2CC[C@H]1CC(OC(c1ccc(F)cc1)c1ccc(F)cc1)C2 (stereo partly specified)
-14%: activity [8]
0%: activity change, negative = inhibition [7]
0.354%: activity [6]
inactive: Potency [3] | Potency [2] | Potency [4] | Potency (HeLa) | Potency (JEG-3)

CN[C@@H]1C[C@H]2O[C@@](C)([C@@H]1OC)n1c3ccccc3c3c4c(c5c6ccccc6n2c5c31)C(=O)NC4
active: Potency [1] 58 nM | Potency (HeLa) 282 nM | Potency (SKOV3) 316 nM
inactive: Potency [4] | Potency [5] | Z-AUC [9] -2.43
-2.26: Z-AUC ([9]; measured here: PEO1 parental Z-AUC)
-2.16: Z-AUC ([9]; measured here: PEO4 Z-AUC)

C=C(C)[C@@H]1[C@H]2OC(=O)[C@H]1[C@]1(O)C[C@H]3O[C@]34C(=O)O[C@H]2[C@]14C
inactive: Potency [10] | Potency [1] | Potency [3] | Potency [4] | Potency [5] | Potency (CRL-7250) | Potency (CAOV3) | Potency (JEG-3) | Potency (SKOV3)
